The source of these data is PubChem BioAssay AID1490 (National Center for Advancing Translational Sciences (NCATS), 2009).

In all, about 310,000 compounds went through this assay and about 11,000 (3.5%) were called active. Inconclusive results (about 4%) are left out. The sample as a whole holds a higher share of actives than the screen did. A number with no mark means an inactive call. The call rests on the fitted dose curve; in most records, active means well fitted inhibition curve with a large enough effect; inconclusive means small, poorly fitted or top-dose-only effect, or another doubt; inactive means no such curve, though single readings can be large or run the other way.
Potency means the concentration at half of the fitted maximal effect.

The target in the experiment is 4'-phosphopantetheinyl transferase ffp (Bacillus subtilis) (UniProt Q9F4F7). Nature of the experiment: qHTS Assay for Inhibitors of Bacillus subtilis Sfp phosphopantetheinyl transferase (PPTase).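 Further: the enzyme is Sfp with the accession as filed and its product quenches rhodamine fluorescence.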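 On largest response in the series, negative = inhibition: 0% = enzyme reaction without inhibitor and -100% = no enzyme wells.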 The note with it: Biochemical Sfp PPTase activity. A digest of the protocol:
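Sfp 15 nM + cpd, 15 min RT; start w/ rhodamine-CoA 5 uM, BHQ-2-YbbR 12.5 uM (final); 50 mM Hepes pH 7.6, 10 mM MgCl2, 0.01% NP-40, 0.01% BSA; read 525/598 nm at 0 and 30 min.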
(Quantitative high-throughput screening tests each substance at several concentrations.)
As for `O=C(C[n+]1cc(Br)cc2ccccc21)c1ccc(F)cc1`, the largest response in the series, negative = inhibition was 4.07%.

Take `Cc1ccc(S(=O)(=O)N(Cc2ccccc2)c2ccccn2)cc1[N+](=O)[O-]`: the largest response in the series, negative = inhibition was 11.4%. `O=C(Nc1ccccc1C(=O)Nc1ccncc1)c1ccc([N+](=O)[O-])cc1`: the largest response in the series, negative = inhibition is 4.06%. With `C/C(CC1CC(C)(C)OC1=O)=N/Nc1nc(-c2ccccc2)cs1` (stereo not given), the Potency was 50.1 µM (active).

For `O=c1c2cc(Br)ccc2nc(-c2cccc(Cl)c2)n1O`, the largest response in the series, negative = inhibition is 10.6%. Regarding `Cn1c(=O)n(C)c2cc(S(=O)(=O)Nc3ccc(F)cc3)ccc21`, the largest response in the series, negative = inhibition is 7.57%. `CN1CCN(Cc2c(C(=O)N3CCc4ccccc4C3)nc3ccc(Cl)cn23)CC1`: the largest response in the series, negative = inhibition is -5.24%.

For `CCn1c(CC(=O)Nc2ccccc2C)nnc1SCC(=O)NC1=NCCS1`, the largest response in the series, negative = inhibition was 7.23%. In the case of `C/C(=N\NC(N)=S)c1ccncc1`, the Potency is 79.4 µM (active). `COC(=O)c1[nH]c2cccc(C)c2c1NC(=O)CN1CCCc2ccccc21`: the largest response in the series, negative = inhibition is -4.7%.

With `C/[N+]([O-])=C\c1ccc([N+](=O)[O-])o1`, the largest response in the series, negative = inhibition was 10%.

On to `COc1ccc(Cc2nc(-c3ccccn3)no2)cc1OC`, for which the Potency is 79.4 µM (active). For `CCOC(=O)C1CN(S(=O)(=O)c2ccc(OC)cc2)c2cc(Cl)ccc2O1` (stereo not given), the largest response in the series, negative = inhibition was 3.4%.

Take `CCn1c(SCC(=O)NC2CC2)nnc1-c1ccncc1`: the largest response in the series, negative = inhibition is 12.1%.

Take `COCCNC(=O)c1ccc2c(c1)ncn2-c1ccc(C)c(Cl)c1`: the largest response in the series, negative = inhibition is 6.27%. On the same count and under the same terms, under `COc1ccc(C(=O)Nc2cc(C)c(NC(=O)c3ccccc3OC)cn2)cc1` stands -0.964%; under `C=CCn1c(C23CC4CC(CC(C4)C2)C3)n[nH]c1=S`, 14.6%. In the case of `Cc1sc(NC(=O)C2C3CCC(O3)C2C(=O)O)c(C(=O)OC(C)C)c1-c1ccc(Cl)cc1` (stereo not given), the Potency is 56.2 µM (active). The same measure, in the same setting: under `Oc1ccc(-c2onc3ccc(Cl)cc23)cc1` stands 22.4 µM (active). For the compound `c1ccc(CSc2nnc(-c3ccco3)c(-c3ccco3)n2)cc1`, the Potency is 35.5 µM (active). Consider `Cc1ccc(/C=N/NC(=O)c2cc3ccccc3cc2O)o1`, for which the largest response in the series, negative = inhibition is 13.6%. The same measure, in the same setting: for `COc1ccc(N(C(=O)c2cccnc2)S(=O)(=O)c2ccc(OC)c(OC)c2)cc1` the value was 3.04%; for `O=C(CCCN1C(=O)/C(=C/c2ccccc2)SC1=S)Nc1ccc(O)cc1`, 12.2%. Turning to `O=C(CN1C(=O)/C(=C\c2ccccc2F)SC1=S)Nc1nc2ccccc2s1`, the largest response in the series, negative = inhibition is 5.28%. Still for that read-out and setting: under `CC(=O)Nc1ccc(S(=O)(=O)N2N=NC3C2C2CC4C3(CN(C(=O)OC(C)(C)C)S4(=O)=O)O2)cc1` (stereo not given) stands 11.6%; under `CCN1CCN(CCNC(=O)c2ccc3c(c2)NC(=O)/C(=C\c2ccc(OC)c(OC)c2)S3)CC1`, -5.49%. `COc1ccccc1Oc1ccc(N2CC(C(=O)OCC(=O)c3ccc(F)cc3)CC2=O)cc1` (stereo not given): the largest response in the series, negative = inhibition was -1.84%. On to `O=C(CN1C(=O)COc2ccccc21)Nc1ccc(F)cc1`, for which the Potency is 50.1 µM (active).

On to `COc1ccccc1C(=O)NNC(=O)CCN1C(=O)/C(=C\c2ccccc2)SC1=S`, for which the largest response in the series, negative = inhibition was -10.5%. Same read-out and setting: for `O=C(Nc1ccccc1N1CCN(C(=O)c2ccccc2)CC1)c1ccco1` the value was 14.1%. `N#Cc1cc([N+](=O)[O-])ccc1NCC1CCCO1` (stereo not given): the largest response in the series, negative = inhibition was 13.1%. The same measure, in the same setting: for `O=C1c2ccccc2C(=O)N1c1cccc2ccccc12` the value was 4.99%. Take `Cc1ccc(OCC(=O)Nc2ccc(NC(=O)c3cccs3)cc2)c(C)c1`: the largest response in the series, negative = inhibition is 29.1%. As to `NS(=O)(=O)c1cccc(NC(=O)CSc2nc3ccccc3n2-c2ccccc2)c1`, the Potency is 79.4 µM (active). Consider `CC(C)(C)OC(=O)NCCCCC1=CC2=CC(=O)C(C)(OC(=O)c3cccs3)C(=O)C2=CO1` (stereo not given), for which the largest response in the series, negative = inhibition was -1.92%. Still for that read-out and setting: under `COc1ccc(N2CCN(C(=O)c3ccc(N4CCCCS4(=O)=O)cc3)CC2)cc1` stands 1.49%; under `COc1ccc(OC)c(-c2c(=O)n(OCc3ccccc3Br)c3ccccc3[n+]2[O-])c1`, 9.79%. `COc1ccc2c(c1)O[C@@H](c1ccc3c(c1)OCO3)[C@H](OC(=O)NCc1ccco1)C2=O`: the largest response in the series, negative = inhibition is 1.2%. `CC1CCN(CCCn2c(SCC(=O)NC3CCCC3)nc3ccccc3c2=O)CC1`: the largest response in the series, negative = inhibition was 6.04%.

Regarding `CC1(C)CC(CC(=O)O)C(=O)O1` (stereo not given), the largest response in the series, negative = inhibition was -8.59%. Regarding `C=CCn1c(CCNC(=O)c2cccs2)n[nH]c1=S`, the Potency is 7.94 µM (active). Take `CCCC[C@]12Cc3cc(OC)c(OC)cc3C(O1)C1=C(CC3(CCCCC3)OC1=O)O2`: the largest response in the series, negative = inhibition is -4.17%. Consider `COc1ccc2c(c1)c1nc3n(c(=O)c1n2CC(=O)Nc1ccccc1)CCS3`, for which the largest response in the series, negative = inhibition was 1.1%. For the compound `Cc1cc(C)nc(NNC2=CC(=O)CC(C)(C)C2)n1`, the Potency is 22.4 µM (active). For `COc1cccc(/C(C)=N/Nc2ncc(Cl)cc2Cl)c1`, the Potency was 56.2 µM (active). In the case of `Cc1cccc(CNc2ccnc(-c3cccnc3)n2)c1`, the Potency is 79.4 µM (active).

In the case of `CCOc1ccc2nc(NCCNC(=O)C(C)(C)C)c(C)cc2c1`, the largest response in the series, negative = inhibition was 17.3%. Same read-out and setting: for `Cc1ccc(S(=O)(=O)/N=C(/Nc2ccccn2)c2ccc(Cl)cc2)cc1` the value was -17.5%; for `Cc1ccc(N2C(=O)C3CC3C2=O)cc1` (stereo not given), 15.7%. Same read-out and setting: for `CC(=O)NS(=O)(=O)c1ccc(N/C(N)=N/c2nc(C)cc(C)n2)cc1` the value was 6.28%.

In the case of `O=S(=O)(NC1CC1)c1ccc(F)c(F)c1`, the largest response in the series, negative = inhibition is 16.5%. Take `O=C(O)CS/C(=C\c1ccc(F)cc1)c1nc2ccccc2s1`: the largest response in the series, negative = inhibition was 27.3%.

For `CCc1ccnc(NC(=O)Nc2ccc(OCc3ccccc3)cc2)c1`, the largest response in the series, negative = inhibition is -0.979%. Still for that read-out and setting: under `COc1ccccc1-c1nnc(NC(=O)c2cccc(N3C(=O)CCC3=O)c2)o1` stands 2.11%; under `N#CC1(NC(=O)COC(=O)CCN=C2NS(=O)(=O)c3ccccc32)CCCCC1`, 8.87%; under `CCOC(=O)CCc1c(C)c(C#N)c2[nH]c3ccccc3n2c1=O`, -12.3%.

Take `Cc1nc2ccccc2n1CC(O)c1ccccc1` (stereo not given): the largest response in the series, negative = inhibition is 2.21%.

As for `CC1=NOC(=O)/C1=C\c1ccccc1`, the largest response in the series, negative = inhibition was -4.08%. In the case of `O=C(COc1ccc(Cl)cc1)NCCS(=O)(=O)N1CCN(c2ccc(F)cc2)CC1`, the largest response in the series, negative = inhibition is -3.01%. Take `Cc1cnc(CNc2ncncc2-c2ccccc2Cl)cn1`: the Potency is 79.4 µM (active). Turning to `CCCOC1CCCN(C(=O)c2cc(COc3cncc(Cl)c3)on2)C1` (stereo not given), the largest response in the series, negative = inhibition was -1.29%. For the compound `O=C1C=CC(=O)N1c1ccc(N2CCCCC2)cc1`, the Potency is 7.08 µM (active). Regarding `CCc1ccc2c(c1)C1(NN=C(c3ccccc3)S1)C(=O)N2` (stereo not given), the Potency was 8.91 µM (active). Regarding `COc1ccc(C(=O)COC(=O)Cn2cnc3c2c(=O)n(C)c(=O)n3C)c(OC)c1`, the largest response in the series, negative = inhibition was 2.93%.

Regarding `COC(=O)Nc1ccc(S(=O)(=O)Nc2cc(OC)nc(OC)n2)cc1`, the largest response in the series, negative = inhibition is -10.4%. Take `S=C(NCCc1ccccc1)Nc1ccccc1`: the largest response in the series, negative = inhibition is -0.65%. On the same count and under the same terms, for `N#CCC(=O)NC1CCC(CC2CCC(NC(=O)CC#N)CC2)CC1` (stereo not given) the value was -5.45%. On the same count and under the same terms, for `Cc1cccc(C(=O)Nc2ccc(C(=O)N/N=C/c3cccc(C)n3)cc2)c1` the value was -3.6%; for `Cc1ccc(Cn2c(C)nc3c(c2=O)c2nc4ccccc4nc2n3Cc2ccco2)cc1`, 18.1%. The same measure, in the same setting: for `Cn1c(=O)[nH]c(=O)c2c1nc(Br)n2CCCCSc1nc2ccccc2o1` the value was 3.31%; for `COCCNC(=O)C1CCN(C(=O)C2CC(=O)N(c3ccc(C)cc3)C2)CC1` (stereo not given), 10.9%. Take `CCC(CC)COC(=O)C1=C(C)NC(=O)NC1c1ccc([N+](=O)[O-])cc1` (stereo not given): the largest response in the series, negative = inhibition is 7.14%. For `Cc1cc(C)c(C#N)c(Nc2cccc(Br)c2)n1`, the largest response in the series, negative = inhibition was 6.8%. For `O=C(CC1SC(=Nc2ccccc2)N(Cc2ccccn2)C1=O)Nc1cccc(Cl)c1` (stereo not given), the Potency is 44.7 µM (active).

Turning to `C=CCn1c(C)cc(C2=NNC(=NCC)SC2)c1C`, the Potency is 56.2 µM (active). Take `Cn1c(=O)c2sccc2n(Cc2ccc(Br)cc2)c1=O`: the largest response in the series, negative = inhibition was 5.6%. Same read-out and setting: under `CCCCC(=O)Nc1nnc(S(=O)(=O)N(C)Cc2ccco2)s1` stands -1.11%.

Regarding `C=CCc1cccc(/C=N/NC(=O)COc2ccc(-n3cnnn3)cc2)c1O`, the largest response in the series, negative = inhibition was 15.1%. The same measure, in the same setting: for `CNC(=O)c1sc(NCc2ccccc2OC)nc1C` the value was -19.7%; for `O=C1COc2ccc(S(=O)(=O)Nc3ccc(OC(F)(F)F)cc3)cc2N1`, 25.6%. On to `C=CCOC(=O)C(C(C)=O)C(NC(=O)OC)c1ccccc1` (stereo not given), for which the largest response in the series, negative = inhibition was 17.2%. With `CC(NC(=O)CSc1nc2c(cc1C#N)CN(C)CC2)c1ccccc1` (stereo not given), the Potency is 56.2 µM (active). `Cc1ccc(NS(=O)(=O)c2ccc(C)c(NC(=O)COc3ccc4ccccc4c3)c2)c(C)c1`: the largest response in the series, negative = inhibition is -28.6%.

For the compound `O=C(Nc1ccc(Cl)cc1)c1cccc(OC(=S)N2CCOCC2)c1`, the largest response in the series, negative = inhibition was 5.61%. On the same count and under the same terms, for `CCOc1ccc2nc(SC(CC)C(=O)Nc3cc(C)on3)sc2c1` (stereo not given) the value was 9.59%.

`CC1=C(C(=O)Nc2ccccc2)C(c2ccco2)C(C#N)=C(SCC(N)=O)N1` (stereo not given): the largest response in the series, negative = inhibition was -0.0015%. With `CSc1nnc2ccc(-c3ccc(C)cc3)nn12`, the largest response in the series, negative = inhibition is 4.27%. On to `Cc1ccc(NC(=O)c2c(NC(=O)CCC(=O)O)sc3c2CCCCC3)cc1`, for which the Potency was 11.2 µM (active). `Cc1nc2ccccc2c(=O)n1Cc1ccc([N+](=O)[O-])cc1`: the largest response in the series, negative = inhibition was -0.474%. Same read-out and setting: under `Cc1ncn(C23CC4CC(CC(O)(C4)C2)C3)n1` stands 17.6%.
